Consider 15 compounds from PubChem BioAssay (NCI).

This is part of a sample that, as a whole, favours compounds with a hit. Of some 83,000 tested, about 20% had one in any assay.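 Method: cells in 96-well plates; compound added at one concentration; 48 h incubation; percent growth measured; values under 10 scored active.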 The source made the active and inactive calls.

In this assay the test system is HCT-15 colon. Nature of the assay: NCI-60 one-dose screen, 48 h (100 = growth as untreated, 0 = no growth, -100 = all killed). Conditions: 10 µM unless noted.
Regarding `COc1cccc2cc(-c3cc4ccccc4[nH]3)/c(=N/C(=S)Nc3ccc(C)cc3)oc12`, the growth was 72% (inactive).

With `CN1C(=O)N(C)C2NC(N/N=C/c3ccccc3)=NC21` (stereo not given), the growth is 103% (inactive).

In the case of `COc1cc(-c2cc(=O)oc3cc(O)ccc23)cc(OC)c1OC`, the growth is 91.3% (inactive).

On to `COc1ccccc1/C=N/NC1=NC2C(N1)N(C)C(=O)N2C` (stereo not given), for which the growth is 104% (inactive).

Consider `CCN(CC)CCSCCCNc1c(C)cnc2cc(Cl)ccc12`, for which the growth is 76.7% (inactive).

As to `COc1cc(Nc2cc(O)c3c(=O)cc(-c4ccccc4)oc3c2)cc(OC)c1`, the growth was 25% (inactive).

On to `NC(=O)c1ncn(C2OC(CO)C(O)C2O)n1` (stereo not given), for which the growth is 89.3% (inactive).

As for `C(=N\Nc1ncc(-c2cc3cc4c(cc3o2)OCO4)s1)/c1c[nH]c2ccccc12`, the growth is 6.56% (active).

As to `c1ccc(C2CC(c3cccc(Nc4ccncc4)c3)=NN2c2ccccc2)cc1` (stereo not given), the growth was -15.7% (active).

For the compound `CC1=NNC(=O)C1CCC(=O)N/N=C(\C)c1ccc2ccccc2c1` (stereo not given), the growth was 107% (inactive).

As to `O=C(N/N=C/c1ccncc1)c1ccccc1Nc1cccc(C(F)(F)F)c1`, the growth is 74.2% (inactive).

On to `COc1ccc(Nn2c(SCC(=O)Nc3nc(-c4ccc(Cl)cc4)cs3)nc(C)c2C)cc1`, for which the growth is 59.8% (inactive).

For `COc1c(Cl)cc(Cl)c2ccc(C=C3C(=O)N(C)C(=O)N(C)C3=O)nc12`, the growth was 103% (inactive).

On to `Cc1cccc(C)c1-c1cc(Cc2ccc(Cl)cc2)c(=O)[nH]n1`, for which the growth was 107% (inactive).

Turning to `CCN1C(=O)N(CC)C2C1NN=c1s/c(=C3\C(=O)Nc4ccccc43)c(=O)n12` (stereo not given), the growth was 26.8% (inactive).
